Reference: PubChem BioAssay (Tox21)
A number with no mark means an inactive call. The source made the active and inactive calls. Calls follow the shape of the dose curve; as a rule, active = well fitted activation curve with a large enough effect in the repeat runs; inconclusive = weak or mixed curves; inactive = flat fitted curve, though single readings scatter.
% is scaled to controls: 0 for no effect and ±100 for the full control effect; potency is read from the fitted curve at half-maximal effect.

Experiment: A CellTox Green Cytotoxicity Assay to monitor cytotoxicity in HEK293 cells - 0 hour (AID 1224869); also: nearly all actives have a fitted effect of over 50% in size
Conditions: CellTox Green fluorescence; series mostly up to 76.8 µM; cytotoxicity: at the top concentration
Excerpt: National Center for Advancing Translational Sciences [NCATS]
NIH Chemical Genomics Center [NCGC]
U.S. Environmental Protection Agency [EPA]
National Institutes of Environmental Health Sciences [NIEHS]
National Toxicology Program [NTP]
Cell-based models are critical for drug discovery. Determining the natural cytotoxic effects resulting from test compounds is an essential research activity. A CellTox Green Cytotoxicity Assay to monitor cytotoxicity in real time of continues cell culture during 40 hours of the compound treatment was used to screen Tox21 10K library compounds in Hek293 cells. CellTox Green Cytotoxicity Assay is a nonlytic, homogeneous, biofluorescent method to measure cytotoxicity in cell culture after experimental manipulation. The assay system uses a proprietary asymmetric cyanine dye that is excluded from viable cells but preferentially stains the dead cell's DNA. […] Viable cells produce no appreciable increases in fluorescence. Therefore, the fluorescence signal produced by the binding interaction with dead cell DNA is proportional to cytotoxicity.
The mixture of Hek293 cell suspension and reagents were dispensed at 600cells/6 ul/well in 1536-well tissue culture treated black solid bottom plates using a Multidrop dispenser. After the assay plates were incubated at a 37 C/5% CO2 incubator for 5 hours, 23 nL of compounds dissolved in DMSO, positive and negative controls was transferred to the assay plate by a pintool work station. The plates were incubated at 37 C for 40 hours. The fluorescence intensity were measured at 0h, 8h, 16h, 24h, 32h and 40h time points using ViewLux plate reader during compound treatment.
For `OC[C@@H](O)[C@@H](O)CO`, the “cytotoxicity” value was -0.129%.
With `COc1ccc(-c2coc3cc(O)ccc3c2=O)cc1` the “cytotoxicity” value was -6.79%.
With `COc1c(C)c2c(c(O)c1C/C=C(\C)CCC(=O)OCCN1CCOCC1)C(=O)OC2` the “cytotoxicity” value was -0.16% [at 35.3 µM].
With `O=c1c(O)c(-c2ccc(O)cc2O)oc2cc(O)cc(O)c12` the “cytotoxicity” value was 11%.
With `COc1ccc2cc1Oc1ccc(cc1)C[C@H]1c3c(cc4c(c3Oc3cc5c(cc3OC)CCN(C)[C@@H]5C2)OCO4)CCN1C` the “cytotoxicity” value was 6.65% [at 35.3 µM].
For `O=C(O)Cc1ccc2c(c1)C(=O)c1ccccc1CO2`, the “cytotoxicity” value was -3.59% [at 35.3 µM].
In the case of `CN1CCN(Cc2cc(-c3ccc4[nH]c(=O)oc4c3)co2)[C@@H](c2ccc(F)cc2)C1`, the “cytotoxicity” value is reported as 0.563%.
For `CCOc1ccc2ccccc2c1C(=O)N[C@@H]1C(=O)N2[C@@H]1SC(C)(C)[C@@H]2C(=O)O`, the “cytotoxicity” value was -0.952% [at 35.3 µM].
For `COc1cc(/C=C/c2ccccc2)oc(=O)c1`, the “cytotoxicity” value was 0.383%.
For `O=C(/C=C/c1ccc(O)c(O)c1)O[C@@H](C(=O)O)[C@@H](OC(=O)/C=C/c1ccc(O)c(O)c1)C(=O)O`, the “cytotoxicity” value was -6.68%.
For `c1ccc(C(O[C@@H]2CCCN(CCc3ccc4c(c3)OCO4)C2)c2ccccc2)cc1`, the “cytotoxicity” value was -2.15%.
For `Nc1ccc(Oc2ccc(Cl)cc2)cc1`, the “cytotoxicity” value was 0.902%.
For `NC(=S)NC(N)=S`, the “cytotoxicity” value was -4.68%.
With `Cc1ccc(O)c(O)c1` the “cytotoxicity” value was 19.9%.
For `C[Si](Cl)(c1ccccc1)c1ccccc1`, the “cytotoxicity” value was 5.97%.
For `C=C(C)C(=O)OCCCCCCCCCC`, the “cytotoxicity” value was 0.705%.
For `CCCCCCCCCCCCCC[N+](C)(C)C`, the Potency was “inactive”.
In the case of `Cc1cc(-c2ccc(N=Nc3cc(S(=O)(=O)O)c4ccccc4c3N)c(C)c2)ccc1N=Nc1cc(S(=O)(=O)O)c2ccccc2c1N`, the “cytotoxicity” value is reported as 9.33%.
For `Cc1ccc(N/N=c2\c(=O)cc/c(=N\Nc3ccc(S(=O)(=O)O)cc3)c2=O)c(C)c1`, the “cytotoxicity” value was -15.8%.
In the case of `FC(F)(F)c1cccc(Cl)c1`, the “cytotoxicity” value is reported as -7.77%.
With `Cc1cc(C(C)(C)C)cc(C)c1CC1=NCCN1` the “cytotoxicity” value was -6.02% [at 35.3 µM].
In the case of `O=C(O)c1cccc(C(F)(F)F)c1`, the “cytotoxicity” value is reported as 0.933%.
For `Cc1ccc(C(C)C)cc2c(C)ccc1-2`, the “cytotoxicity” value was 0.172% [at 35.3 µM].
With `Cl[Si](Cl)(c1ccccc1)c1ccccc1` the “cytotoxicity” value was 10.7%.
With `CCCCCCC1CCCC(=O)O1` (stereo not given) the “cytotoxicity” value was 6.19%.
In the case of `CC(C)(C)C1CCC(=O)CC1`, the “cytotoxicity” value is reported as 2.38%.
In the case of `O=C(Nc1ccc2c(O)c(N=Nc3ccc(N=Nc4ccc(S(=O)(=O)O)cc4)cc3)c(S(=O)(=O)O)cc2c1)c1ccccc1`, the “cytotoxicity” value is reported as -18.4%.
In the case of `CC(=O)CC(=O)Nc1ccc(S(=O)(=O)O)cc1`, the “cytotoxicity” value is reported as -8.21%.
In the case of `CC[N+](CC)(CC)CCOc1ccc(/C=C/c2ccccc2)cc1`, the “cytotoxicity” value is reported as -14.6% [at 35.3 µM].
For `O=C(O)c1cc(O)c2ccccc2c1O`, the “cytotoxicity” value was -4.56%.
For `O=[N+]([O-])c1ccc(O)cc1C(F)(F)F`, the “cytotoxicity” value was -0.958%.
With `Cc1c(F)c(N2CCNC(C)C2)cc2c1c(=O)c(C(=O)O)cn2C1CC1` (stereo not given) the “cytotoxicity” value was 1.3% [at 35.3 µM].
With `O=C(O)c1cc(N=Nc2ccc([N+](=O)[O-])cc2)ccc1O` the “cytotoxicity” value was 0.447%.
In the case of `C#C[C@]1(OC(C)=O)CC[C@H]2[C@@H]3CCC4=C/C(=N/O)CC[C@@H]4[C@H]3CC[C@@]21CC`, the “cytotoxicity” value is reported as -2.62% [at 35.3 µM].
With `O=C(O)CN(CCN(CC(=O)O)CC(=O)O)CC(=O)O` the Potency was 1960 nM (active).
For `CC/C=C\CCCCCO`, the “cytotoxicity” value was -0.725%.
In the case of `CC(=O)Oc1cc2c(s1)CCN(C(C(=O)C1CC1)c1ccccc1F)C2` (stereo not given), the “cytotoxicity” value is reported as -1.07% [at 35.3 µM].
For `CCCCC(CC)COC(=O)CCCCC(=O)OCc1ccccc1` (stereo not given), the “cytotoxicity” value was -0.0844%.
In the case of `CC1(C)CC(O)CC(C)(C)N1`, the “cytotoxicity” value is reported as -1.89%.
For `COc1cc(S(=O)(=O)O)c(C)cc1N=Nc1c(O)ccc2cc(S(=O)(=O)O)ccc12`, the “cytotoxicity” value was -14.8%.
